aDG glyco up: activators of alpha-DG glycosylation, primary screen, uHTS, Pro5-aDG cells, AlphaScreen | alpha-DG glycosylation AlphaScreen (IIH6); 0% Pro5, 100% B10-LARGE cell signal | activation, % at 10 µM | hit rate 0.22% among 360,000 | AID 624168, 2012;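 active means activation of at least 8% versus controls, or a plate z-score of at least 8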;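 further: Pro5 are CHO cells carrying HIG-tagged alpha-DG that lacks glycosylation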
A3A deaminase: APOBEC3A ssDNA deaminase inhibitors, primary screen, selectivity assay for APOBEC3G inhibitor project, biochemical, FAM/TAMRA oligo cleavage fluorescence. DNA dC->dU-editing enzyme APOBEC-3A (Homo sapiens), P31941. recombinant A3A, FAM/TAMRA ssDNA deamination fluorescence. inhibition, % at 20 µM. hit rate 0.41% among 330,000. AID 493011, 2011;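 active means at least 40% inhibition at 20 µM here, with at most 30% in a related deaminase screen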;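 further: plate controls were A3A with DMSO for no effect and wells lacking A3A enzyme for full effect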
rCAG binder: binders of r(CAG) RNA repeats, primary screen, biochemical, fluorescence | r(CAG) RNA repeat, TO-PRO-1 dye displacement fluorescence | inhibition, % at 3 µM | hit rate 1.3% among 370,000;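 active means inhibition above the plate cutoff, the mean of all test compounds on that plate plus 3 SD, cut at about 35% in these data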;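 further: 0% = DMSO alone and 100% = 100 µM mitoxantrone as full dye displacement; higher means more dye released from RNA so lower well fluorescence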
A3G deaminase: APOBEC3G DNA deaminase inhibitors, primary screen, biochemical, fluorescence, single-stranded DNA substrate, uHTS. inhibition, % at 20 µM. hit rate 0.28% among 330,000. recombinant A3G, ssDNA deamination FAM/TAMRA fluorescence;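 active means inhibition of at least 40% at 20 µM, with no more than 30% in the related APOBEC3A deaminase screen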;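 further: plate controls were DMSO wells with A3G for no effect and wells lacking A3G enzyme for full effect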
PHOSPHO1 block: PubChem AID 1565 | recombinant PHOSPHO1, absorbance phosphatase assay | inhibition, % at 13.3 µM | hit rate 1.1% among 290,000; in the data active means inhibition above about 60%
Target sequence (Q8TCT1 whole entry, looked up): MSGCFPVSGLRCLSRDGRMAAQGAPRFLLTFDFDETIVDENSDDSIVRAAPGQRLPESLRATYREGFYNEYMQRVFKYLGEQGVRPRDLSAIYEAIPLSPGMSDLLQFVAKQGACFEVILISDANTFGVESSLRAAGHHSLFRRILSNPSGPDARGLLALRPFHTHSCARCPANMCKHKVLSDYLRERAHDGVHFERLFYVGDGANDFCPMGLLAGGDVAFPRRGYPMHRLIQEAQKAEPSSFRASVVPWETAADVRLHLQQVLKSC
ALR H2O2 inh: inhibitors of human ALR sulfhydryl oxidase, primary screen, biochemical, H2O2 detection, HRP-luminol luminescence, single point | FAD-linked sulfhydryl oxidase ALR (Homo sapiens), P55789 | purified ALR, DTT oxidation | inhibition, % (no concentration beside the values) | hit rate 3.8% among 290,000 | AID 485317, 2010;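 active means mean replicate inhibition above about 79%, with every replicate also reaching it, limit read from the data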
Target sequence (P55789 whole entry, looked up): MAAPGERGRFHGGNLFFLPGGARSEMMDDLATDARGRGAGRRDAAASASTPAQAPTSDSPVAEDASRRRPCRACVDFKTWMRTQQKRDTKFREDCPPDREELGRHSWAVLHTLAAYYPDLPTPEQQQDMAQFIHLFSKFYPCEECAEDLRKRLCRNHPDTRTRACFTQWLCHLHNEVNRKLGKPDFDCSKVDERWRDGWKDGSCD
Active calls of the source: *; x = not tested or not shown. Sampled rows, rich in hits. Any-hit rate of the full collection: about 5.4%.

SMILES | aDG glyco up | A3A deaminase | rCAG binder | A3G deaminase | PHOSPHO1 block | ALR H2O2 inh
COCC(=O)N(Cc1cc2cc(C)ccc2[nH]c1=O)c1cccc(C)c1C | 0 | 0 | -8 | -5 | x | 82*
O=C1c2ccccc2C(=O)c2c1oc(C(F)(F)F)c2C(=O)c1ccccc1 | 8.8* | 0 | 1 | -3 | 106* | -35
COC(=O)[C@]12C[C@H](CC(=O)N3CCOCC3)C(=O)N(Cc3ccco3)C1=C[C@H](C(C)C)O[C@@H]2C1CC1 | x | x | -2 | x | x | x
Cc1cc(NC(=O)CSc2nnc(-c3ccc(Br)o3)n2Cc2ccccc2)no1 | 0 | 0 | 1 | -3 | 66* | -18
Cc1cc(=O)[nH]c(SCC(=O)Nc2ccc3c(c2)OCCO3)n1 | 0 | -1 | 0 | -1 | -6 | -2
Cc1c(NC(=O)CSc2nnc(-c3ccncc3)n2C)c(=O)n(-c2ccccc2)n1C | 0 | x | 4 | x | x | x
COc1ccc(OC)c(NC(=O)CSc2nc(O)cc(=O)n2CC(C)C)c1 | 0 | -5 | 25 | -3 | x | -6
COC(=O)N1C[C@H](OCCCOCc2ccccc2)[C@H]2C[C@@H]1c1ccccc1O2 | x | x | -1 | x | x | x
COc1ccc(N(C(C)C(=O)N(C)Cc2ccccc2)S(C)(=O)=O)cc1 (configuration not stated) | 0 | -3 | 0 | 2 | 14 | -8
OC(c1ccccc1)(c1ccccc1)C1CCN(CCCOc2ccccn2)CC1 | x | x | 1 | x | x | x
NC(=O)NC(=O)CC1S/C(=N/N=C2\CSC(=O)N2)NC1=O (configuration not stated) | 0 | -1 | 2 | -4 | -4 | 85*
Cc1cc(C)c(C2=NOC3c4ccccc4OCC23)c(C)c1 (configuration not stated) | x | x | 2 | x | x | x
CC(=O)c1cc(C#N)c(SCc2ccncc2)nc1C | 1 | -1 | -1 | -2 | 69* | 61
Nc1[nH]c(C(=O)c2ccccc2)c(-c2ccc(Br)cc2)c1C(=O)c1ccccc1 | x | x | 9 | x | x | x
CCN=C1NC(c2cccc(Cl)c2)C(C(=O)OC)=C(C)N1Cc1ccccc1C(F)(F)F (configuration not stated) | x | x | 4 | x | x | x
CC(=O)Nc1ccc(S(=O)(=O)NNC(=O)COc2cc(C)ccc2C(C)C)cc1 | 0 | -5 | 6 | 1 | -26 | 99*
CCOC(=O)N1CCN(S(=O)(=O)c2ccc3c4c(cccc24)C(=O)N3)CC1 | 0 | -8 | 1 | -6 | 3 | -29
Cn1cc(SCC(=O)N2CCN(c3ccccc3)CC2)c2ccccc21 | 0 | -3 | 1 | -8 | 29 | 98*
CC(=O)N1CCN(c2cc(C)nc3nc(C)nn23)CC1 | x | x | 5 | x | x | x
CCOC(=O)C1=CCN(S(=O)(=O)c2ccc(Cl)cc2)C1c1ccc(Br)cc1 (configuration not stated) | x | x | 10 | x | x | x
COc1ccc2c(c1)c(-c1csc(N)n1)c(C)n2C | 2 | -2 | 16 | -2 | -24 | -6
COC(=O)CCCc1nc2ccccc2s1 | 0 | -4 | -4 | -6 | 24 | -16
Cc1cc(C(=O)NNC(=O)CCN2CCN(c3ccccc3)CC2)c2ccccc2n1 | 0 | 10 | -1 | -4 | -7 | 98*
CC(C)n1cc(CN2CCC(C(=O)Nc3cccc(-c4cccc(Cl)c4)c3)CC2)cn1 | 8.6* | -2 | -6 | -3 | 17 | -22
C=CCN1C(=O)c2n[nH]c(COC)c2C1c1cccc(C(F)(F)F)c1 (configuration not stated) | x | x | 0 | x | x | x
SMILES | aDG glyco up | A3A deaminase | rCAG binder | A3G deaminase | PHOSPHO1 block | ALR H2O2 inh
Cc1ccc(C2=CSC3=NCCN23)cc1 | 0 | -5 | -4 | -8 | x | 42
COc1ccc(/C=C2/C(=O)N(c3ccccc3)N=C2C)cc1 | 0 | 3 | x | 0 | x | -10
CCN(CC(=O)Nc1cc(Cl)ccc1C)C(=O)c1ccc(=O)n(Cc2ccccc2)n1 | 0 | 4 | -1 | 0 | 62* | -13
O=c1c(/C=N/OCc2ccc(Cl)cc2Cl)c[nH]n1-c1cccc(Cl)n1 | 0 | 6 | 11 | -1 | 32 | 98*
O=C(CSc1ccc2ccccc2n1)N/N=C/c1ccc(O)cc1 | 0 | 3 | 6 | 7 | 20 | 99*
O=C(CNC(=O)c1ccccc1F)Nc1ccccc1C(F)(F)F | 0 | -1 | 3 | -6 | 69* | 1
N#Cc1c(-c2ccc(F)cc2)c(-c2ccc(F)cc2)nn(CCO)c1=O | 0 | x | 0 | x | x | x
Cc1ccc(C(=O)NCCN2C(=O)C3C4C=CC(C4)C3C2=O)cc1 (configuration not stated) | x | x | 0 | x | x | x
O=C(NNC(=S)NC(=O)c1ccc(F)cc1)c1cccnc1 | 0 | -2 | 4 | 0 | -136 | 98*
CCOc1cc(/C=N/Nc2nnc(C)n2N)ccc1O | 0 | -1 | 0 | -4 | x | 99*
Cc1ccn2c(NC3CCCC3)c(-c3ccccn3)nc2c1 | 2 | -1 | -7 | -4 | -5 | 98*
Cn1cnnc1SCC(=O)c1cccc([N+](=O)[O-])c1 | 0 | -8 | 12 | -2 | 3 | 83*
N#C/C(=C\c1ccc(N2CCOCC2)o1)C(=O)NC1CCCCC1 | 0 | 0 | -28 | 1 | 28 | 79*
CCOC(=O)c1ccc(N2N=C(C)/C(=C/C=C/c3ccco3)C2=O)cc1 | 0 | 4 | 9 | -2 | -3 | 16
CCOc1ccccc1Nc1nc(-c2sc(NC(=O)c3ccccc3)nc2C)cs1 | x | 2 | x | 9 | 88* | 2
CCCCCC(=O)NNC(=S)NC(=O)c1ccc([N+](=O)[O-])cc1 | 0 | 0 | 2 | 12 | 48 | 88*
CC(=O)NCCCc1nc2ccccc2n1Cc1cc(C)ccc1C | 0 | -5 | -4 | -7 | 64* | -3
N#Cc1ccc(-c2nc3ccc(Cl)cn3c2Cc2ccccc2C(F)(F)F)cc1 | 0 | x | 9 | x | x | x
Cc1c(C)c(C)c(C(=O)c2ccc(NC(=O)c3ccccc3C(=O)O)cc2)c(C)c1C | 0 | -4 | 9 | -9 | 31 | 96*
S=c1[nH]nc(-c2ccccc2)n1/N=C/c1cccc(Cl)c1 | 0 | -6 | 29 | 17 | x | x
O=C1NC2(CCCCC2)NN1c1ccccc1 | 0 | 2 | 2 | -3 | -3 | x
COc1cnc(-c2ccccn2)nc1NC(C)C | 7.1* | -2 | -2 | -4 | 28 | -7
Cc1cc(NS(=O)(=O)c2ccc(NC(=O)CN3C(=O)NC(C)(c4ccccc4)C3=O)cc2)nc(C)n1 (configuration not stated) | 0 | 36 | 5 | -2 | x | -3
Nc1ccc(NC(=O)Nc2ccc(N)cc2)cc1 | 0 | x | -3 | x | 16 | 99*
COc1ccc(CNc2cc([N+](=O)[O-])ccc2OC)cc1 | 0 | 1 | 2 | -5 | -18 | 36
